Here are results for 33 molecules from PubChem BioAssay (NCATS).

Unmarked numbers belong to inactive results. Results filed as inconclusive are left out. A call without a number means that no potency is given here. Activity calls are given as the source filed them. Unless noted, the call rests on the fitted dose curve; in most records, active means well fitted curve in the direction sought with a large enough effect; inconclusive means small, poorly fitted or top-dose-only effect, or another doubt; inactive means no such curve, though single readings can be large; an effect the other way counts as inactive or inconclusive.

The nature of experiment [1]: Confirmation and Secondary Assay for Modulators of Hemoglobin Beta Chain Splicing at IVS2 654 locus (AID 910).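 Further: per-well total GFP intensity by laser scanning cytometry after 2-day treatment.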 The method in brief:
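HeLa cells stably carrying EGFP interrupted by mutant beta-globin IVS2-654 intron (CMV-driven) were treated with compound for 2 days at 37C; corrected splicing was scored as total peak GFP intensity per well (488 nm excitation, 500-520 nm emission).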

Experiment [2] addresses 3',5'-cyclic-AMP phosphodiesterase 4B (Homo sapiens) (UniProt Q07343). As to the kind of experiment: qHTS Assay for Inhibitors of PDE-IV (AID 607; active means well fitted activation curve with a large enough effect in the main read-out, with a control signal flat, not every such curve was filed as active). The method in brief:
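HEK293 ACTOne cells with CNG channel (1000/well), endogenous PDE4; membrane potential dye, compounds up to 22.9 uM final. Fluorescence Ex 535/Em 590; RO 20-1724 (100 uM final) as reference.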

The target in experiment [3] is Cytochrome P450 2C9 (Homo sapiens) (UniProt P11712). As to the kind of experiment: qHTS Assay for Inhibitors and Substrates of Cytochrome P450 2C9 (AID 883). Further: nearly all actives have a fitted effect of over 60% in size. Further: potency means the concentration at half of the fitted maximal effect. The method in brief: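 A luminogenic readout tracked human CYP2C9 (10nM) converting deoxyluciferin (100uM, at KM) in 25mM KPO4 during 60 min at 37C with regenerated NADPH. Values normalized to 57uM sulphaphenazole as complete inhibition.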
(In general: qHTS replaces the single test concentration by a dilution series.)

For experiment [4], the target named is Cytochrome P450 3A4 (Homo sapiens) (UniProt P08684). As to the kind of experiment: qHTS Assay for Inhibitors and Substrates of Cytochrome P450 3A4 (AID 884). Further: nearly all actives have a fitted effect of over 50% in size. Further: potency means the concentration at half of the fitted maximal effect. On activity change, negative = inhibition: series mostly up to about 57 µM. The method in brief:
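Luminescent readout of luciferin produced by CYP3A4 (20 nM) dealkylation of Luciferin-PPXE, 25 uM (its KM). NADPH-driven reaction ran 60 min at RT after 10 min compound preincubation; data scaled to 57 uM ketoconazole as 100% inhibition.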

Experiment [5] has as its target Cytochrome P450 2D6 (Homo sapiens) (UniProt P10635). As to the kind of experiment: qHTS Assay for Inhibitors and Substrates of Cytochrome P450 2D6 (AID 891). Further: potency means the concentration at half of the fitted maximal effect; nearly all actives have a fitted effect of over 60% in size. As to conditions: recombinant CYP2D6, luciferin-ME EGE luminescence. The method in brief:
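Luminescent read-out of luciferin formed by 5 nM human CYP2D6 demethylating 30 uM Luciferin-ME EGE (Km level) over 60 min at room temperature after NADPH regeneration addition. Data normalized to full inhibition by 1.43 uM quinidine.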

Experiment [6] deals with Cytochrome P450 2C19 (Homo sapiens) (UniProt P33261). The experiment can be described thus: qHTS Assay for Inhibitors and Substrates of Cytochrome P450 2C19 (AID 899). Further: potency means the concentration at half of the fitted maximal effect; nearly all actives have a fitted effect of over 60% in size. As to conditions: recombinant CYP2C19, luciferin-H EGE luminescence. The method in brief: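 NADPH-dependent conversion of Luciferin-H EGE (10uM, at KM) by 5nM enzyme in 50mM KPO4, 60 min at 37C following 10 min compound preincubation. Stopped with luciferin detection buffer; luminescence read after 20 min.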

In experiment [7] the target is Cytochrome P450 3A4 (Homo sapiens) (UniProt P08684). The experiment can be described thus: qHTS Assay for Activators of Cytochrome P450 3A4 (AID 885). Further: nearly all actives have a fitted effect of over 65% in size. Further: potency means the concentration at half of the fitted maximal effect. The method in brief:
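Human CYP3A4 dealkylates Luciferin-PPXE to luciferin, which luciferase detection converts to light. Substrate was at its KM (25uM), buffer 200mM KPO4, reaction 60 min at RT.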

Experiment [8] can be described thus: Cellular Toxicity (caspase-3) HepG2 (AID 654).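 Further: cells exposed to compound for 16 hours before reading.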 Put shortly: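 Caspase 3/7 activation is measured as a luminescence increase (aminoluciferin substrate) after 16 h compound exposure of human hepatocarcinoma HepG2 cells. AC50 values are Hill fits, scaled between DMSO baseline and 100 uM tamoxifen stimulation.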
A short description of experiment [9]: Cellular Toxicity (caspase-3) Jurkat (AID 655).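 Further: cells exposed to compound for 16 h at 37 °C before reading.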 Put shortly:
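qHTS in human Jurkat T-cell leukemia line: 16 hr compound treatment at 37 °C, caspase-3/7 activity measured by Caspase-Glo luminescence. AC50 derived from Hill equation.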

A short description of experiment [10]: Cellular Toxicity (caspase-3) HUV-EC-C (AID 656). Put shortly:
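Concentration-dependent caspase 3/7 induction was assessed in HUV-EC-C cells exposed for 16 hours. Data scaled between DMSO and tamoxifen (100 uM) controls.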

The nature of experiment [11]: Cellular Toxicity (caspase-3) SHSY5Y (AID 657).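 Further: cells exposed to compound for 16 hours at 37 °C.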 Put shortly:
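Readout: caspase-cleaved peptide-aminoluciferin substrate driving luciferase light in SH-SY5Y neuroblastoma cells after 16 h treatment. Response normalized to DMSO and 10 uM staurosporine controls.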

Experiment [12] can be described thus: Cellular Toxicity (caspase-3) BJ (AID 658). Put shortly:
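Plated BJ cells (1000/well) rested 5 hr, received compound for 16 hr at 37 °C, then Caspase-Glo 3/7 reagent for 1 hr at room temperature before luminescence reading.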

A short description of experiment [13]: Cellular Toxicity (caspase-3) MRC-5 (AID 659). The method in brief: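 Apoptosis readout in MRC-5 cells: luciferase light generated after caspase 3/7 cleaves a peptide-aminoluciferin substrate, measured post 16 hr compound incubation at 37 °C.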
Experiment [14] can be described thus: Cellular Toxicity (caspase-3) Mesangial (AID 660).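 Further: combined caspase 3 and 7 activity read by Caspase-Glo luminescence; cells exposed to compound for 16 h before the caspase read.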 The method in brief: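 Caspase 3/7 activation measured by Caspase-Glo 3/7 luminescence (20 min, room temperature) following 16 h exposure of mesangial cells (1000/well); AC50 from Hill-equation fit, normalized to DMSO and 100 uM tamoxifen.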
Experiment [15] in a line: Cellular Toxicity (caspase-3) SK-N-SH (AID 661). Put shortly:
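Caspase 3/7 activation was read by luminogenic substrate cleavage after 16 hour treatment of SK-N-SH cells. Signal was scaled between DMSO and 10 uM staurosporine, and concentration-response data were fitted with the Hill equation for AC50.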

The nature of experiment [16]: Cellular Toxicity (caspase-3) H-4-II-E (AID 663).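 Further: cells exposed to compound for 16 hr before readout.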 The method in brief: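 Caspase 3/7 activation measured in H-4-II-E cells in complete culture medium after 16 hr treatment at 37 °C, using luciferase-coupled substrate readout; AC50 values come from Hill-equation fits of normalized concentration-response data.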
A short description of experiment [17]: Cellular Toxicity (caspase-3) Hek293 (AID 664).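 Further: cells exposed to compound for 16 h at 37 °C before readout.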 The method in brief: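 Concentration-response qHTS: caspase 3/7 activation measured by luminescent aminoluciferin substrate cleavage after 16 h compound exposure of Hek 293 cells. AC50 from Hill equation, with DMSO as basal and 100 uM tamoxifen as 100%.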
The nature of experiment [18]: Cellular Toxicity (caspase-3) N2a (AID 665).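 Further: compound exposure lasted 16 h at 37 °C before readout.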 Put shortly:
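Caspase-3/7 activation measured as luminescence from Caspase-Glo reagent (1 h, room temperature) after 16 h compound exposure of mouse N2a cells. AC50 values from Hill-equation concentration-response, scaled between DMSO and 10 uM staurosporine.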

A short description of experiment [19]: Cellular Toxicity (caspase-3) NIH 3T3 (AID 666). Put shortly: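 Caspase-Glo 3/7 luminescence reported caspase activation in 1000 NIH 3T3 cells/well after 16 h compound exposure at 37 C. DMSO set basal and 100 uM tamoxifen set 100% stimulation; concentration-response modeled with the Hill equation for AC50.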
Experiment [20] in a line: Cellular Toxicity (caspase-3) Renal Proximal Tubule (AID 667).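 Further: cells exposed to compound for 16 hours at 37 °C before detection.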 The method in brief:
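Caspase-Glo 3/7 read-out, rat primary kidney proximal tubule cells. Compound exposure 16 h, 37 °C; detection after 1 h at RT. Activity scaled to DMSO and 10 uM staurosporine.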

Sequence of Cytochrome P450 3A4 (Homo sapiens) (P08684 whole entry, looked up): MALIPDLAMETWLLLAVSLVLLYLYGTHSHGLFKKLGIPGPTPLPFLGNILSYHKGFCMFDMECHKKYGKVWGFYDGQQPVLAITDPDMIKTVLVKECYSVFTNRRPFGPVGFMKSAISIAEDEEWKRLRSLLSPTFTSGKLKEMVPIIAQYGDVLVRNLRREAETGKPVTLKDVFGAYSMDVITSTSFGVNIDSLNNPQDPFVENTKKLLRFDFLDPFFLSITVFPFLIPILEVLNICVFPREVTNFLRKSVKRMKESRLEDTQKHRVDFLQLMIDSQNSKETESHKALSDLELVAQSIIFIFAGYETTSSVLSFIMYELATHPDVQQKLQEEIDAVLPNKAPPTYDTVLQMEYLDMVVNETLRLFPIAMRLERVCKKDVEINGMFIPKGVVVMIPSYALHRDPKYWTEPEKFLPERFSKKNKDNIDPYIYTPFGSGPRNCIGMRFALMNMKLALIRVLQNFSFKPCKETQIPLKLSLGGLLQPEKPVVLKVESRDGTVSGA
Sequence of Cytochrome P450 2C9 (Homo sapiens) (P11712 whole entry, looked up): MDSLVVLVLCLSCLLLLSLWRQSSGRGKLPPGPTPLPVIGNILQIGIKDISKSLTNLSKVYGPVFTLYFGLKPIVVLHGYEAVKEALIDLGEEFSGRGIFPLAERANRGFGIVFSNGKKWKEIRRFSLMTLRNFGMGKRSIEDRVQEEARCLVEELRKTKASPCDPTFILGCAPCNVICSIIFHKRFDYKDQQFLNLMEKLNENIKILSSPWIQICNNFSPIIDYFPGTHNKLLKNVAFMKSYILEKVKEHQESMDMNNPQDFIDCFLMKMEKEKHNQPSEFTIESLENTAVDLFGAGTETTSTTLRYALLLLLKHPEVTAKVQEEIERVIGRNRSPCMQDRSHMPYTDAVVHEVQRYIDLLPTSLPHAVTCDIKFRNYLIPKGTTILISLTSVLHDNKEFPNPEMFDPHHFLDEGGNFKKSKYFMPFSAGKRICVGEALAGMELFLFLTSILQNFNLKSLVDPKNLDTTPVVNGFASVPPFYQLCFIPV
Sequence of Cytochrome P450 2D6 (Homo sapiens) (P10635 whole entry, looked up): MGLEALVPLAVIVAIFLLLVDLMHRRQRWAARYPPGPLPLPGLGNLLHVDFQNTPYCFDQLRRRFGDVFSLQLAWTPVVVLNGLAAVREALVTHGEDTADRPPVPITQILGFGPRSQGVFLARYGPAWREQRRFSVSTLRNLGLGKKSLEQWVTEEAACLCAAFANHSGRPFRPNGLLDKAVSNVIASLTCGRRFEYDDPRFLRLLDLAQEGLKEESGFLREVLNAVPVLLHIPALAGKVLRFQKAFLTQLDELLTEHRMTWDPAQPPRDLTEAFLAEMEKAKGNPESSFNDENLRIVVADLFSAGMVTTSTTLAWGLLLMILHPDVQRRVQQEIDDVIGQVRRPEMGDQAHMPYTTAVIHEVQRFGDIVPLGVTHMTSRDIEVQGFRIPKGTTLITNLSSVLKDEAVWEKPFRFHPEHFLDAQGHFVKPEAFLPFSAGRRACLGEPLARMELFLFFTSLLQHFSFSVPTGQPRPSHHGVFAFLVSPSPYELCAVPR
Sequence of 3',5'-cyclic-AMP phosphodiesterase 4B (Homo sapiens) (Q07343 whole entry, looked up): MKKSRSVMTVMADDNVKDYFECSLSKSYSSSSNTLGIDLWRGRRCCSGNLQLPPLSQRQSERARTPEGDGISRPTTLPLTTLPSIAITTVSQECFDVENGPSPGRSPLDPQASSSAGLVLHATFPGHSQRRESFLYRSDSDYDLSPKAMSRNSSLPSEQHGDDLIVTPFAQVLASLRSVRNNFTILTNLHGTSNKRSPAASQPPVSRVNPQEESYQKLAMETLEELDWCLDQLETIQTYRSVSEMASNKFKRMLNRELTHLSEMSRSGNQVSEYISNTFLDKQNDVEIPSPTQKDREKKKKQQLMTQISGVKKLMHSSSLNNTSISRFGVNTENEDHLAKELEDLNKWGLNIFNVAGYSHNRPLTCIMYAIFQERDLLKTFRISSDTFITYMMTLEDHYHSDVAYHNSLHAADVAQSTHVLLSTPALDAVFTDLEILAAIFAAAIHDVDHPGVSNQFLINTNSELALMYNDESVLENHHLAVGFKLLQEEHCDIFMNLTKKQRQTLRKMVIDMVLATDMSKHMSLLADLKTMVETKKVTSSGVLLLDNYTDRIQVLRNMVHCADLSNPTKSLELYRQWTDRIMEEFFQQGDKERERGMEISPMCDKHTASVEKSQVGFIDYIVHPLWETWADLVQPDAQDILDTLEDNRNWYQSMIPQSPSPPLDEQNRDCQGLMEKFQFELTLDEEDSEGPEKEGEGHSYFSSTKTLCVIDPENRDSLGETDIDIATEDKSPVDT
Sequence of Cytochrome P450 2C19 (Homo sapiens) (P33261 whole entry, looked up): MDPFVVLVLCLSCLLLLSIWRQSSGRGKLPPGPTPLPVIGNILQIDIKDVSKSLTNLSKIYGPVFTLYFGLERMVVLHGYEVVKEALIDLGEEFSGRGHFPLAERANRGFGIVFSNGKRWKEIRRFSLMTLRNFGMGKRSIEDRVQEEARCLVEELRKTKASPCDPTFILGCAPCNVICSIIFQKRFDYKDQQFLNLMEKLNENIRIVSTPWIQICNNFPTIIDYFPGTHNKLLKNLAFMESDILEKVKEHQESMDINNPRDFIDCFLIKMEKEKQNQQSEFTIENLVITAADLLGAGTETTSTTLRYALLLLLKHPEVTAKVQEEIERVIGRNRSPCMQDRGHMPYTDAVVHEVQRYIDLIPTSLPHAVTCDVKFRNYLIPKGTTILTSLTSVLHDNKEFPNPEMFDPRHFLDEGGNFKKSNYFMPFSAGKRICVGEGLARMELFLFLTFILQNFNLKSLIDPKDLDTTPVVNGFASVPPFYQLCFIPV

In the case of `COc1ccc2ccc(=O)oc2c1CC=C(C)C`, the call in experiment [1] was inactive.

As for `Cc1ccc(NC(=O)c2cccc(N(C)C)c2)cc1NC(=O)c1ccc(O)cc1`, the result in experiment [2] was inactive. Moreover, the Potency result in [3] is “inactive”.

As for `CN[C@H]1[C@@H](O[C@@H]2[C@H](O[C@@H]3[C@@H](O)[C@@H](O)[C@@H](N=C(N)N)[C@@H](O)[C@@H]3N=C(N)N)O[C@H](C)[C@@]2(O)C=O)O[C@@H](CO)[C@@H](O)[C@H]1O`, the molecule was classed as inactive in experiment [2].

For the molecule `Clc1ccc(COC(Cn2ccnc2)c2ccc(Cl)cc2Cl)c(Cl)c1` (stereo unspecified), the Potency in experiment [3] was 0.316 µM (active).

Take `NS(=O)(=O)c1cc(Cl)c(Cl)c(S(N)(=O)=O)c1`: the molecule was called inactive in experiment [2]. Besides, the Potency entry in experiment [3] was “inactive”.

Regarding `Cc1cc2nc3c(=O)[nH]c(=O)nc-3n(CC(O)C(O)C(O)CO)c2cc1C` (stereo unspecified), in experiment [2], the molecule was classed as inactive. Also, the Potency entry in experiment [3] and in experiment [4] was “inactive” in each case.

As to `COc1ccnc(CS(=O)c2nc3ccc(OC(F)F)cc3[nH]2)c1OC` (stereo unspecified), in experiment [1], the molecule was classed as inactive.

Take `CN(C)CCN(Cc1ccc(Cl)cc1)c1ccccn1`: the Potency was 0.02 µM (active) in [5] and 6.31 µM (active) in [6].

As to `CCC(=C(CC)c1ccc(O)cc1)c1ccc(O)cc1`, in [2], the molecule was called inactive. Also, in experiment [3], the Potency was 12.6 µM (active).

With `CN(C)c1ccccc1CN1CCCN(Cc2ccccc2N(C)C)C1c1ccncc1`, the call in experiment [2] was inactive. The activity change, positive = activation in experiment [7] was -30.9% [at 11.4 µM]. For the same molecule, the Potency in experiment [5] was 1.26 µM (active).

As to `NC(=O)c1nnn(Cc2cc(Cl)c(C(=O)c3ccc(Cl)cc3)c(Cl)c2)c1N`, the result in [2] was inactive. The activity change, negative = inhibition in experiment [3] is 52.5% [at 11.4 µM].

Regarding `CS(=O)(=O)c1ccc(C2=C(c3ccccc3)C(=O)OC2)cc1`, the Potency result in experiment [4] is “inactive”. In [1], the outcome was inactive.

As for `O=c1cc(-c2ccc(O)c(O)c2)oc2cc(O)cc(O)c12`, the molecule was classed as inactive in experiment [2]. For the same molecule, in experiment [7], the Potency result was “inactive”.

`CC[C@H](C)C(=O)O[C@H]1C[C@H](O)C=C2C=C[C@H](C)[C@H](CC[C@@H](O)C[C@@H](O)CC(=O)O)[C@H]21`: the Potency entry in experiment [4] was “inactive”.

Regarding `CN1CCN2c3ncccc3Cc3ccccc3C2C1` (stereo unspecified), the figures for the Potency in experiment [3], in experiment [5] and in experiment [6] were 0.0501 µM (active), 0.501 µM (active) and 0.0501 µM (active), respectively.

Turning to `Cc1cc(NC(=O)Nc2ccc(N(C)C)cc2)c2cc(F)cc(F)c2n1`, the Potency in experiment [3] and in experiment [4] was 6.31 µM (active) throughout. Further, in experiment [7], the Potency result is “inactive”.

For the molecule `NCC1CCC(C(=O)O)CC1` (stereo unspecified), the result in experiment [2] and in [1] was inactive.

On to `CN1C(=O)C(Cc2c[nH]c3ccccc23)NC1=S` (stereo unspecified), for which the Potency in [4] is 6.31 µM (active). Besides, the Potency result in [7] is “inactive”.

On to `Cc1ccc2c(c1)C(=O)[C@]1(O)CCN(c3ccccc3)C1=N2`, for which, in [7], the Potency result was “inactive”.

Take `O=C1C(CCC(O)c2ccc(F)cc2)C(c2ccc(O)cc2)N1c1ccc(F)cc1` (stereo unspecified): in [1], the molecule was called inactive.

For the molecule `COc1ccc(CCN(C)CCCOc2ccc(S(=O)(=O)c3[nH]c4ccccc4c3C(C)C)cc2)cc1OC`, the result in experiment [2] was inactive.

For `COC1CCC(C(=O)c2ccc3nc4c(cc3c2)CCCO4)CC1` (stereo unspecified), in experiment [4], the Potency result was “inactive”. The Potency in [7] was 5.01 µM (active).

Take `CC(NCCc1ccc(O)cc1)C(O)c1ccc(O)cc1` (stereo unspecified): the Potency result in experiment [4] was “inactive”. In addition, the result in experiment [1] was inactive.

Regarding `CC1C(=O)OC2C(O)C34C5CC(C(C)(C)C)C36C(OC(=O)C6O)OC4(C(=O)O5)C12O` (stereo unspecified), in experiment [2], the molecule was classed as inactive.

On to `OC(c1cc(C(F)(F)F)nc2c(C(F)(F)F)cccc12)C1CCCCN1` (stereo unspecified), for which the molecule was called inactive in experiment [1].

Turning to `CCC(c1ccc(O)cc1)C(CC)c1ccc(O)cc1` (stereo unspecified), the result in [1] was inactive.

As to `C[C@@H]1C[C@H]2[C@@H]3CCC4=CC(=O)C=C[C@]4(C)[C@@]3(F)[C@@H](O)C[C@]2(C)[C@@]1(O)C(=O)CO`, the result in experiment [8], in experiment [9], in experiment [10], in experiment [11], in experiment [12] and in experiment [13] was inactive. Further, the call in experiment [14], in [15], in [16], in [17], in [18] and in experiment [19] was inactive. Moreover, the result in experiment [20] was inactive.

Regarding `O=S(=O)(O)c1ccc2cc(N=Nc3cc(S(=O)(=O)O)c4cccnc4c3O)ccc2c1`, the call in experiment [2] was inactive.

`COc1ccc2cc1Oc1ccc(cc1)C[C@H]1c3cc(c(OC)cc3CCN1C)Oc1c(OC)c(OC)cc3c1[C@H](C2)N(C)CC3`: the Potency entry in experiment [4] is “inactive”.

Turning to `CC1(C)OC2CC3C4CC(F)C5=CC(=O)C=CC5(C)C4C(O)CC3(C)[C@]2(C(=O)CO)O1` (stereo partly specified), the Potency entry in [7] is “inactive”. Moreover, the outcome in [1] was inactive.

Consider `COc1nccc(-c2c(-c3ccc(F)cc3)ncn2C2CCC(O)CC2)n1` (stereo unspecified), for which, in experiment [2], the molecule was classed as inactive.

Turning to `CCCCC(C=O)NC(=O)C(CC(C)C)NC(=O)OCc1ccccc1` (stereo unspecified), the result in experiment [2] was inactive. The Potency result in [7] was “inactive”.

For `C=C1c2cccc(O)c2C(O)=C2C(=O)[C@@]3(O)C(O)=C(C(N)=O)C(=O)[C@@H](N(C)C)[C@@H]3[C@@H](O)[C@H]12`, in experiment [2], the call was inactive.
